A selection: hits, their analogues and other compounds. The true share with any hit is near 2%.
STK33 inh – blocks human STK33 kinase activity | AID 2322 | inhibition, % at 12.5 µM | ADP-Glo luminescence, MBP substrate | Q9BYT3 | 27,000 compounds, 0.44% hits; in the data active = inhibition above about 20%; inconclusive = no clear call, values can overlap the other calls
Target sequence (Q9BYT3 whole entry, looked up): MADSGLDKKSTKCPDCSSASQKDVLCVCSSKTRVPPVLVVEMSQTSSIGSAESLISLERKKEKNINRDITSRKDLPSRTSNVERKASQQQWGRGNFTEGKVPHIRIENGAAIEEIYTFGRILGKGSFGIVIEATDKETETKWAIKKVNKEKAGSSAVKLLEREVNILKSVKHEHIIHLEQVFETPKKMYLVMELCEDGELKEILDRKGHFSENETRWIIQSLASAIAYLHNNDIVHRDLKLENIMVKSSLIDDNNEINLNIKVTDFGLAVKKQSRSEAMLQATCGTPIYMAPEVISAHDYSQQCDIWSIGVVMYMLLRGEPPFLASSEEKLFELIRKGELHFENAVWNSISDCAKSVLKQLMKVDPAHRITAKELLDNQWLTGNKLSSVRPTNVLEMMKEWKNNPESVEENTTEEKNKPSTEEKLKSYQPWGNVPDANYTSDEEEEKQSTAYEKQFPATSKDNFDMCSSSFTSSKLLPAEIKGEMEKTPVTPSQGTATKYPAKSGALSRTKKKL
mut p53 react – re-activators of the mutant p53 pathway; SW480 PUMA-promoter luciferase, p53 mutant reactivation; activation, % at 9.98 µM; 28,000 compounds, 1.5% hits; AID 624151; in the data active = activation above about 52%; inconclusive = no clear call, values can overlap the other calls
ID4 binder – binds human ID4 protein on microarray | small molecule microarray, Flag-ID4 binding, fluorescence F/B | calls only | 31,000 compounds, 1.2% hits | AID 624137; call rule not given here;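 also: a binder raises fluorescence above local background on the spot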
Each line names hits and unclear results; the compound was inactive in the other large screens.

N#C/C(=C/c1ccc(O)c(O)c1)C(=O)OC/C=C/c1ccccc1	none
COc1cc([N+](=O)[O-])ccc1NC(=O)c1ccccc1OCC(=O)NC(C)(C)C	none
O=C(c1ccc(F)cc1)C1CCN(CCn2c(=O)[nH]c3ccccc3c2=O)CC1	ID4 binder active (no result: mut p53 react)
Oc1cc(O)cc(/C=C/c2ccc(O)c(O)c2)c1	STK33 inh 74 (no result: mut p53 react, ID4 binder)
CN1CCN(S(=O)(=O)c2ccc(Sc3nc4ccccc4[nH]3)c3nsnc23)CC1	ID4 binder active
CCC(C)NC(=O)Cn1c(=O)n(-c2ccc(Cl)c(Cl)c2)c(=O)c2c(C)c(C)sc21 (stereo unspecified)	none (no result: STK33 inh)
C[C@H](CO)N1C[C@H](C)[C@@H](CN(C)C(=O)Nc2ccccc2)Oc2ccc(NC(=O)Cc3ccccc3)cc2CC1=O	none (no result: STK33 inh)
Cc1ccc(-c2nc(SCC(=O)c3ccccc3)n[nH]2)cc1	none
COc1ccc(-c2cc(=O)c3cc(OC)ccc3o2)cc1	none (no result: mut p53 react)
COc1ccc(S(=O)(=O)n2nc(OC(=O)C(C)(C)C)cc2N)cc1	none (no result: mut p53 react, ID4 binder)
COc1cc2oc(-c3ccc(O)cc3)cc(=O)c2c(O)c1OC	STK33 inh 60
O=[N+]([O-])c1ccc(OCCCSc2ncccn2)cc1	mut p53 react 57
C=C[C@@](C)(O)CCC1C(=C)CCC2[C@@](C)(CO)CCC[C@]12C (stereo partly specified)	none (no result: mut p53 react, ID4 binder)
CSc1sc(C#N)c(C)c1C(=O)/C=C/N(C)C	none (no result: mut p53 react, ID4 binder)
COc1cccc(NC(=O)CSc2nc3ccccc3c(=O)n2-c2cccc(C(F)(F)F)c2)c1	none
Cc1nc(C(F)(F)F)nc(Sc2cccc(C(F)(F)F)c2)c1C	none (no result: STK33 inh)
C[C@@H]1CN([C@@H](C)CO)C(=O)Cc2cc(NC(=O)CCCN(C)C)ccc2O[C@H]1CN(C)C(=O)Nc1ccc(F)cc1	ID4 binder active (no result: STK33 inh)
CN(C)CCCn1cc(C2=C(c3c[nH]c4ccccc34)C(=O)NC2=O)c2ccccc21	STK33 inh 114 (no result: mut p53 react)
C/C=C(/C)C(=O)O[C@H]1[C@H](OC(=O)/C(C)=C\C)[C@]2(CO)[C@H](O)C[C@]3(C)C(=CCC4[C@@]5(C)CC[C@H](OC6OC(C(=O)O)C(O)C(OC7OC(C)C(O)C(OC8OC(CO)C(O)C(O)C8O)C7O)C6O)C(C)(C)C5CC[C@]43C)[C@@H]2CC1(C)C (stereo partly specified)	none (no result: mut p53 react, ID4 binder)
O=C(/C=C/c1ccccc1)CC(=O)/C=C/c1ccccc1	none (no result: ID4 binder)
C[C@@H]1CCCCO[C@H](CN(C)C(=O)c2ccccc2)[C@@H](C)CN([C@@H](C)CO)C(=O)c2cc(NS(C)(=O)=O)ccc2O1	none (no result: STK33 inh)
O=C(O)CSc1c[nH]c2ccccc12	none
COc1ccc(OC)c(NC(=O)Cc2ccc(OC)c(OC)c2)c1	none
C[C@@H]1CN([C@@H](C)CO)C(=O)Cc2cc(NC(=O)CCCN(C)C)ccc2O[C@@H]1CN(C)C	none (no result: STK33 inh)
O=c1cc(-c2ccc(O[C@@H]3O[C@H](CO)[C@@H](O)[C@H](O)[C@H]3O)cc2)oc2cc(O)cc(O)c12	STK33 inh 50 (no result: mut p53 react)
COc1ccc(OC)c(NC(=O)c2ccc(CSc3nnc(C)s3)cc2)c1	mut p53 react 62
COc1c(O)cc2oc(-c3ccc(O)cc3)cc(=O)c2c1O	mut p53 react 58 (no result: ID4 binder)
Cc1ccc(S(=O)(=O)Nc2c(C)[nH]c(=O)[nH]c2=O)cc1C	ID4 binder active
CC1(C)N=C(NC(=O)NC(=O)c2ccccc2Cl)N(c2ccccc2)O1	none (no result: mut p53 react, ID4 binder)
COc1cccc(-c2cc(C(=O)Nc3ccc(S(=O)(=O)NC(C)=O)cc3)c3ccccc3n2)c1	none
CCCCn1cc(C2CC(=O)N(c3ccc(Br)cc3)C2=O)c2ccccc21 (stereo unspecified)	none (no result: STK33 inh)
COC(=O)c1c(NC(=S)Nc2cc3oc4ccccc4c3cc2OC)sc2c1CCCC2	none
COc1ccc(/C=C/c2cc(O)cc(O[C@@H]3O[C@H](CO)[C@@H](O)[C@H](O)[C@H]3O)c2)cc1	mut p53 react 64
COc1ccc(OC)c(NC(=O)CNC(=O)c2ccc(C(C)(C)C)cc2)c1	none
CCCCn1c(SCC(N)=O)nc2c1c(=O)n(C)c(=O)n2C	none
COc1c(C2OCC(OC(C)=O)C(OC(C)=O)C2OC(C)=O)c(O)cc2oc(-c3ccc(OC4OC(CO)C(O)C(O)C4O)cc3)cc(=O)c12 (stereo unspecified)	none
CCc1nc2sc(C)c(C)c2c(=O)n1N	none (no result: mut p53 react, ID4 binder)
C[C@@H]1O[C@@H](O[C@H]2[C@H](O)[C@@H](O[C@@H]3O[C@H](CO)[C@@H](O)[C@H](O[C@@H]4O[C@H](CO)[C@@H](O)[C@H](O)[C@H]4O)[C@H]3O)[C@H](O[C@H]3CC[C@@]4(C)C(=CC[C@@H]5C4CC[C@@]4(C)C5C[C@@H]5O[C@]6(CC[C@@](C)(CO[C@@H]7O[C@H](CO)[C@@H](O)[C@H](O)[C@H]7O)O6)[C@@H](C)[C@@H]54)C3)O[C@@H]2CO)[C@H](O)[C@H](O)[C@H]1O (stereo partly specified)	none (no result: mut p53 react, ID4 binder)
S=C(NC1CCCCC1)Sc1ccc(Cl)cc1	none (no result: mut p53 react, ID4 binder)
COc1c(O)cc2oc(-c3ccc(O[C@@H]4O[C@H](CO)[C@@H](O)[C@H](O)[C@H]4O)cc3)cc(=O)c2c1O	STK33 inh 51 (no result: mut p53 react)
Cc1ccc(Cn2nc(C)cc2C(=O)Sc2ccccc2)cc1	none (no result: mut p53 react, ID4 binder)
C[C@@H]1CCCCO[C@H](CN(C)C(=O)CCCN(C)C)[C@@H](C)CN([C@H](C)CO)C(=O)c2cc(NS(=O)(=O)c3ccccc3)ccc2O1	none
COc1ccc2c(c1)c(=O)oc1c(C)c(OCC(=O)NCC3CCCO3)ccc12 (stereo unspecified)	mut p53 react 52
C[C@H](CO)N1C[C@H](C)[C@H](CN(C)C(=O)c2cccc(F)c2)Oc2ncc(-c3ccccc3)cc2C1=O	ID4 binder active (no result: STK33 inh, mut p53 react)
C[C@@H]1O[C@@H](O[C@H]2[C@H](OC(=O)[C@]34CCC(C)(C)C[C@H]3C3=CCC5[C@@]6(C)C[C@H](O)[C@H](O[C@@H]7O[C@H](C(=O)O)[C@@H](O)[C@H](O)[C@H]7O)[C@@](C)(CO)C6[C@H](O)C[C@@]5(C)[C@]3(C)C[C@H]4O)O[C@@H](CO)[C@@H]2O)[C@H](O)[C@H](O)[C@H]1O[C@@H]1OC[C@@H](O)[C@H](O[C@H]2OC[C@](O)(CO)[C@H]2O)[C@H]1O (stereo partly specified)	none
O=c1c(O)c(-c2cc(O)c(O)c(O)c2)oc2cc(O)cc(O)c12	STK33 inh 36
S=C(CC(=S)N1CCOCC1)N1CCOCC1	none (no result: mut p53 react, ID4 binder)
O=S(=O)(c1ccc(Cl)cc1)N1CCc2ccccc21	none (no result: mut p53 react, ID4 binder)
Cc1ccc2nsnc2c1S(=O)(=O)N1CCN(CCc2ccccc2)CC1	none
O=c1cc(-c2ccc(O)c(O)c2)oc2c(C3O[C@H](CO)[C@H](O)[C@H](O)[C@H]3O)c(O)cc(O)c12 (stereo partly specified)	none
c1cc(-c2cnn3cc(-c4ccc(OCCN5CCCCC5)cc4)cnc23)ccn1	ID4 binder active (no result: STK33 inh)
Cn1c(SCC(=O)c2ccc([N+](=O)[O-])cc2)nnc1-c1cccs1	none
CS(=O)(=O)N(CC(=O)Nc1ccc(C(F)(F)F)cc1)c1ccc(I)cc1	none
C/C(C=Nc1c(C)n(C)n(-c2ccccc2)c1=O)=C/c1ccccc1	none (no result: mut p53 react, ID4 binder)
Cn1c(=O)c2c(nc(N3CCOCC3)n2CCCN)n(C)c1=O	ID4 binder active
CC(C)(C)N1Sc2ccccc2NC1=S	none (no result: mut p53 react, ID4 binder)
COc1ccc(C(=O)NCC(=O)Nc2cc(OC)ccc2OC)cc1	ID4 binder active
O=c1c(O)c(-c2ccccc2)oc2cc(O)cc(O)c12	none (no result: ID4 binder)
COc1c(O[C@@H]2O[C@H](C(=O)O)[C@@H](O)[C@H](O)[C@H]2O)cc(O)c2c(=O)cc(-c3ccccc3)oc12	none
COc1cc(O)c2c(=O)cc(-c3ccccc3)oc2c1OC	STK33 inh 23 (no result: mut p53 react)
CC1=N/C(=C\c2sccc2C)C(=O)O1	none (no result: mut p53 react, ID4 binder)
COc1cc(-c2cc(=O)c3c(O)c(OC)c(OC)c(OC)c3o2)cc(OC)c1OC	none

Screening results (PubChem BioAssay)
